Assay outcomes as filed in PubChem.
Shown is part of a subset that was picked to be rich in hits.
Vaccinia pol inh: vaccinia E9 polymerase processive synthesis inhibitors, primary screen, biochemical, absorbance; in vitro processive DNA synthesis, absorbance read-out; active compounds read low; Vaccinia virus DNA polymerase (E9) processive complex; 46,000 tested, 0.94% active; normalized absorbance, % (concentration not given with the values); in the data active means normalized absorbance mostly below about 85%, no sharp cut-off; inactive means mostly above about 86%
Numbers without * were called inactive.

SMILES | Vaccinia pol inh
NC(=O)CCN1CCn2c1nc1ccccc12 | 100
CN(c1ccc(Cl)cc1)c1cc(=O)n(C)c2ccccc12 | 63*
Nc1ccc(-c2cnc(-c3ccc(N)cc3)nc2)cc1 | 100
Cc1oc(-c2ccccc2Cl)nc1CS(=O)(=O)CC(=O)NCCN1CCOCC1 | 91
Cc1ccc(C)n1C(CC(=O)O)c1ccc(C#N)cc1 (stereo unspecified) | 106
COc1ccc2c(c1)c1ccccc1n2C | 67*
O=C(O)Cn1c2ccc(Cl)cc2c2nc3ccccc3nc21 | 53*
COc1ccccc1-c1nc(-c2cccs2)cc(=O)o1 | 99
CN(C)c1ccc(NC(=O)c2sc(=S)[nH]c2N)cc1 | 101
CC(=S)/C=C1\Sc2ccccc2N1C | 101
CCCCC(CC)CN=C(N)NC(N)=NCCCCCCN=C(N)NC(N)=NCC(CC)CCCC (stereo unspecified) | 27*
Oc1ccccc1C=Nc1ccccc1O | 101
CCN(CC)S(=O)(=O)c1ccc2c(c1)nc1n2CCCCC1 | 105
CCOc1ccccc1N(C)C(=O)COc1cc(=O)n(C)c2ccccc12 | 88
N#CCC(=O)Nc1cccnc1 | 102
O=C(CC(NCc1ccco1)C(=O)O)Nc1ccccc1 (stereo unspecified) | 101
COc1ccc(NC(=O)Cn2c(=O)n(-c3ccccc3)c(=O)c3c4c(sc32)CCCC4)cc1OC | 97
COc1ccc2c(C)cc(SCc3c(C)noc3C)nc2c1 | 87
CCc1ccc(/C=C2\Sc3ccccc3N(CC(=O)O)C2=O)cc1 | 66*
O=C(NCCCN1CCCCC1)c1cc(Sc2ccc(F)cc2)nc2ccccc12 | 101
CCSC1=NCCN1S(=O)(=O)c1ccccc1 | 100
Cc1ccc(C)n1-c1sccc1C(=O)O | 22*
O=c1[nH][nH]c(=O)n1CCCc1cc2cccc3ccc4cccc1c4c32 | 63*
O=C(On1c(-c2ccccc2)cc2ccccc21)c1cccnc1Cl | 97
CN(C)c1ccc(N/C=C2/CCCC2=O)cc1 | 100
SMILES | Vaccinia pol inh
CC(Oc1ccc(-c2ccccc2)c(F)c1)c1ccnc(N)n1 (stereo unspecified) | 96
Cc1nnc(C)n1/N=C/c1cc(Br)cc(Br)c1O | 94
COc1cc(OC)c2c(-c3ccccc3)cc(=O)oc2c1 | 101
O=C1Nc2ccccc2S/C1=C/Nc1ccccc1Cl | 100
Nc1ccc(C(=O)O)c(O)c1 (tested in a mixture with another compound) | 95
CC(C)N=Cc1c(O)[nH]c2ccccc12 | 100
Cc1cc(N(C)Cc2ccccc2)ncn1 | 103
Cc1ccc2[nH]c(=O)c(CN(C3CCCCC3)S(=O)(=O)c3ccccc3)cc2c1 | 101
COc1ccc(-c2cc(=Nc3ccc(C)cc3C)c3cc(O)ccc3o2)cc1 | 100
COc1ccc(CNc2ccccn2)cc1OC | 99
FC(F)(F)c1cccnc1N1CCNC1=S | 103
Cc1ccc(/C=C2\N=C(c3ccccc3)OC2=O)o1 | 99
COc1c(C#N)sc2ccccc12 | 86
CN1/C(=C\C=C2C(=O)c3ccccc3C2=O)Sc2ccccc21 | 104
COC(=O)c1cc(-c2cccnc2)nc2ccccc12 | 96
Fc1ccc(NC(=S)Nc2cc(C(F)(F)F)ccc2N2CCCC2)cc1Cl | 106
CC1=NN2C(=N)/C(=C/c3cn(CCOc4c(C)cccc4C)c4ccccc34)C(=O)N=C2S1 | 101
COC(=O)c1cc(=O)n2ccccc2c1C#N | 80
CCOc1cccc2sc(NC(=O)CC)nc12 | 87*
Clc1ccc2oc(-c3ccccc3)cc(=NCC3CCCO3)c2c1 (stereo unspecified) | 59*
O=C(CSc1nnc2ccc3ccccc3n12)c1ccccc1 | 96
Cc1nc(-c2ccccc2O)n[nH]1 | 102
Cc1cc(C)c(C(=O)Cn2c(=S)[nH]c3ccccc32)c(C)c1 | 100
O=C(O)CCCN1CC=C(c2ccccc2)CC1 | 101
c1csc(CCNc2ncnc3sc4c(c23)CCC4)c1 | 100
SMILES | Vaccinia pol inh
CCN1CCN(c2cc(C)c3ccc(OC)cc3n2)CC1 | 99
Cc1ccc(S(=O)(=O)Nc2ccc(Br)cc2C(NCC(=O)O)c2ccccc2)cc1 (stereo unspecified) | 68*
Cc1cccc2nc(CSC(=S)NCC3CCCO3)cn12 (stereo unspecified) | 110
O=C(/C=C/c1ccco1)C1(O)CCCCC1 | 91
O=C(O)c1ccccc1SC/C=C/c1ccccc1 | 83*
CCN=C(Nc1cc(-c2ccccc2)[nH]n1)SC | 83
CS(=O)(=O)N(CC(=O)Nc1cccc(Cl)c1)c1ccccc1Cl | 100
